HttQ103 aggreg: mutant huntingtin aggregation inhibition. PC12 HttQ103-GFP aggregates, Acumen cytometry, 40 h. Potency, µM (doses to about 46.1 µM), inactives show at the top dose activity change, negative = inhibition, most hits filed as inhibitors. actives 1.1% (n = 220,000). AID 1688; active = well fitted curve in the direction sought with a large enough effect; inconclusive = small, poorly fitted or top-dose-only effect, or another doubt; inactive = no such curve, though single readings can be large; an effect the other way counts as inactive or inconclusive; also: % is scaled to controls: 0 for no effect and ±100 for the full control effect; nearly all actives have a fitted effect of over 60% in size
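Steps: seed 1500 PC12 HTTQ103-GFP cells/well; add tebufenozide, 100 nM final; add compound titration; add ATPLite reagent; quantify GFP aggregates by laser scanning cytometry.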
HPGD inh: HPGD (human) dehydrogenase inhibition | P15428 | purified HPGD, NADH fluorescence kinetic, PGE2 substrate | Potency, µM, without a hit: at the highest dose activity change, negative = inhibition, usual class: inhibitors | actives 4.3% (n = 150,000) | AID 894; also: % is scaled to controls: 0 for no effect and ±100 for the full control effect
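20 nM HPGD preincubated 15 min at room temperature with compound in 50 mM Tris-HCl pH 8, 0.01% Tween 20. Started with 1 mM NAD+ and 30 uM prostaglandin E2; NADH fluorescence (360/450 nm) read 5 times over 30-s intervals, last minus first.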
KDM4E inh: blocks human JMJD2E demethylase activity. B2RXH2. JMJD2E catalytic domain, FDH-coupled NADH fluorescence (FDH is formaldehyde dehydrogenase). Potency, µM (titrated, usually from 57.1 µM), without a hit: top-dose activity change, negative = inhibition, actives largely listed as inhibitors. actives 1.6% (n = 230,000);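 also: 0% = wells with enzyme and -100% = buffer wells without enzyme; nearly all actives have a fitted effect of over 50% in size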
HTT ATP protect: Huntington cell model cytoprotection by ATP luminescence | PC12 HTT-Q103 induced, cytoprotection, ATP luminescence, 40 h | Potency, µM (series often up to 56.4 µM), without a hit: cytoprotection (ATP increase), usual class: activators | actives 0.14% (n = 230,000); active = well fitted curve in the direction sought with a large enough effect; inconclusive = small, poorly fitted or top-dose-only effect, or another doubt; inactive = no such curve, though single readings can be large; an effect the other way counts as inactive or inconclusive; also: % of control where 0% means no effect; nearly all actives have a fitted effect of over 45% in size
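Compounds were screened for protection of PC12 cells against cell death after tebufenozide induction (100 nM final) of mutant Huntingtin exon 1 (Q103) fused to GFP.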
LMNA splice mod: LMNA splicing modulation. HeLa LMNA splicing GFP/RFP minigene ratio, 48 h. Potency, µM (top dose mostly 46.1 µM), without a hit: at the highest dose ratio change, negative = inhibition, usual class: inhibitors. actives 0.01% (n = 200,000); active = well fitted inhibition curve with a large enough effect in the signal ratio, with a control signal flat, not every such curve was filed as active; inconclusive = small, poorly fitted or top-dose-only effect, or effect the other way, or a change in a side signal; the % refers to the signal ratio; also: % is scaled to controls: 0 for no effect and ±100 for the full control effect
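Read-out is the ratio of GFP to DsRed2 object intensity, acquired by 488 nm laser-scanning cytometry on HeLa lamin A-EGFP minigene reporter cells. Compound incubation 48 hrs at 37 °C in Opti-MEM with 2% FBS; DMSO 0.5% final.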
ALDH1A1 inh: ALDH1A1 (human) enzyme inhibition; Purified ALDH1A1, NADH fluorescence, propionaldehyde substrate; actives 7.3% (n = 220,000); Potency, µM (titrated, usually from 75.3 µM), without a hit: at the top dose activity, negative = inhibition, actives largely listed as inhibitors; P00352;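 also: plate controls were no enzyme wells and a reference inhibitor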
Target sequence (P00352 whole entry, looked up): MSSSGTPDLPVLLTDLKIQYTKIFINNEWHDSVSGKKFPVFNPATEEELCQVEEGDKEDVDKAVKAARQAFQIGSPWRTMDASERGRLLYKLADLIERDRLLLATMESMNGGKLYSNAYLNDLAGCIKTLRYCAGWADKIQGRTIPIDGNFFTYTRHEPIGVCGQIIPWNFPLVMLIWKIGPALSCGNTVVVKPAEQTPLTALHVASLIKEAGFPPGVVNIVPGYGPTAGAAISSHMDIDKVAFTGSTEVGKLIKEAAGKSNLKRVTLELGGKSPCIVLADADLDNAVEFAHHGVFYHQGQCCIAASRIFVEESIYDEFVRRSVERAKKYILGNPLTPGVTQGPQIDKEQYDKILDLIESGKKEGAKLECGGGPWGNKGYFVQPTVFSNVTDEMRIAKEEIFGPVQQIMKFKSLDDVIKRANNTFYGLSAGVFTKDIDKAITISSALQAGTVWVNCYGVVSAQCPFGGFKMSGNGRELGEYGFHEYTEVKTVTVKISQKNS
* hit, by the source's call; ? = inconclusive; . = not tested or not shown; [ ] = remark or other dose. Rows were chosen to be rich in hits. Some 9.2% of all compounds tested hit in one or more screens of this group. Unless noted, calls follow the shape of the dose curve; as a rule, active = well fitted inhibition curve with a large enough effect (not every such curve was filed as active); inconclusive = small, poorly fitted or top-dose-only effect, or another doubt; inactive = no such curve, though single readings can be large or run the other way. Potency is read from the fitted curve at half-maximal effect.

SMILES	HttQ103 aggreg	HPGD inh	KDM4E inh	HTT ATP protect	LMNA splice mod	ALDH1A1 inh
CCOC(=O)CCCNC(=O)N1CCc2nc(COc3ccccc3)c3c(c2C1)CO[C@@H](C)C3	.	-2%	-3%[11.4 µM]	-20%[10 µM]	8%[9.22 µM]	2%[13.5 µM]
O=S(=O)(Nc1nc2ccccc2s1)c1cnc(Cl)c(Br)c1	-12%[9.22 µM]	.	4%	0%[10 µM]	.	20µM*
O=C(O)CC[P+](c1ccccc1)(c1ccccc1)c1ccccc1	.	-5%	.	9%[10 µM]	.	20%[13.5 µM]
CSCCC(NS(=O)(=O)c1ccccc1F)C(=O)NC(C)c1ccccc1 (stereo unspecified)	-1%	.	20%	.	.	0%
COc1ccc(C2NC(=O)NC(O)(C(F)(F)F)C2C(=O)c2ccc(C)cc2)cc1 (stereo unspecified)	-3%	.	-1%	9%	2%	18µM*
COC(=O)c1ccc(C(NC(=O)OCc2ccccc2)/C(I)=C/[C@@H](C)C(=O)NCC2CC2)cc1 (stereo partly specified)	.	14µM*	-1%	-36%	.	-11%
CCc1ccccc1NC(=O)C1CCN(c2cnccn2)CC1	.	.	.	.	-4%[46 µM]	.
Cc1ccc(OCc2nnc(SCc3cc(=O)[nH]c4ccccc34)n2-c2ccccc2)cc1	?	11µM*	1%	-15%[10 µM]	1%	8%
O=C(O)C1CCCCN1S(=O)(=O)c1ccc(Cl)s1 (stereo unspecified)	12%	-10%	-1%	-3%	2%	16µM*
Cc1[nH]c(N)nc(=S)c1CCC(=O)O	.	-11%	.	-5%[10 µM]	.	-7%[13.5 µM]
Cc1nc([N+](=O)[O-])c(Br)n1CC(=O)c1ccc(F)cc1	28µM*	.	-1%	-248%	?	-3%
Cc1ccc(NCc2nnc(SCC(=O)N3CCCCC3)n2CC2CCCO2)c(C)c1 (stereo unspecified)	.	.	.	-2%[10 µM]	.	.
O=C(O)[C@H](C1NCCS1)N1Cc2ccccc2C1 (stereo partly specified)	.	-2%	.	.	.	3%[13.5 µM]
COc1cc(/C=C2\C(=O)N(CCC#N)N=C2C)ccc1OCC(=O)Nc1ccccc1	-10%	10µM*	?	10%[10 µM]	-3%	13µM*
CCCCSc1nnc2[nH]c(=O)cc(N)n12	12%	16µM*	-3%	-8%	5%	?
Cc1onc(-c2ccccc2Cl)c1C(=O)NC(=S)Nc1ccccc1F	-6%[9.22 µM]	.	1%	-10%	.	3.2µM*
O=C(Nc1ccccc1-c1ccccc1)C(c1ccccc1)c1ccccc1	12%	-4%	4%	4%[10 µM]	-3%	-16%
CO[C@H]1[C@@H](OC(N)=O)[C@H](O)[C@@H](Oc2ccc3c(O)c(NC(=O)c4ccc(O)c(CC=C(C)C)c4)c(=O)oc3c2C)OC1(C)C	14%[20.6 µM]	1%	-6%[25.5 µM]	?	?	0%[20.9 µM]
COc1ccc(-n2c(=S)[nH]c3cc(C(=O)NCc4ccco4)ccc3c2=O)cc1OC	8%	-13%	-1%	-21%	11%	0.11µM*
CCOc1ccc(S(=O)(=O)Nc2cc(S(=O)(=O)N(CC)CC)ccc2N2CCCC2)cc1	-10%	-11%	-27%	3%[10 µM]	17%	0.79µM*
CC(C)(C)c1ccc(CN2N=Nc3ccccc3S2(=O)=O)cc1	-10%[9.22 µM]	?	-28%	-47%	?	22µM*
CCCNC(=O)c1ccc(CNc2c(N3CCC(C(=O)OCC)CC3)c(=O)c2=O)cc1	14%	4.5µM*	1%	-1%	-5%	?
CCN1C(=O)c2cccc3c(S(=O)(=O)NCCCN4CCOCC4)ccc1c23	-10%	-20%	?	-1%	-1%	?
Cc1ccc(CC(=O)N2CCN(C(=O)c3ccco3)CC2)cc1	27%	.	6%	.	3%[46 µM]	?
O=C(c1cc(C(F)(F)F)cc(C(F)(F)F)c1)N1CCC2(CC1)CN(Cc1ccccc1)C2	.	0%	.	2%	.	-5%
SMILES	HttQ103 aggreg	HPGD inh	KDM4E inh	HTT ATP protect	LMNA splice mod	ALDH1A1 inh
CC(=O)Nc1ccc(-c2cn3ccsc3n2)cc1	0%	-8%	-4%	-83%	-6%	1%
CCOc1ccc(S(=O)(=O)NCCc2csc3nc(-c4cccc(C)c4)nn23)cc1	.	.	.	.	-3%[46 µM]	.
O=C(Cc1cccs1)NC1C(=O)N2C(C(=O)[O-])=C(C[n+]3ccccc3)CSC12 (stereo unspecified)	-10%	32µM*	?	-11%	?	28µM*
N#Cc1ccccc1CSc1nnc2ccc3ccccc3n12	.	.	.	.	4%[46 µM]	.
COc1ccc(/C=C/C(=O)C2CC2)cc1COc1cccc(C)c1C	-9%[9.22 µM]	.	2%	-19%[10 µM]	.	.
Cc1ccc(-c2nnc(-n3nc(C)cc3C)c3ccccc23)cc1	-6%	-13%	-3%	-9%[10 µM]	-11%	9%
CSc1nc(N)c(C(=O)Nc2ccc([N+](=O)[O-])cc2)s1	6%[9.22 µM]	.	10%	14%[10 µM]	?	-7%
CN1C(=O)C(CCC(=O)O)NC1=S (stereo unspecified)	19%[9.22 µM]	.	-8%	33%[10 µM]	.	.
COc1cccc2cc(C(=O)N3C(C)CCCC3C)c(=O)oc12 (stereo unspecified)	?	28µM*	4%	-9%[10 µM]	-8%	-8%
COc1ccc(NC(=O)COC(=O)CCCOc2ccc(Cl)cc2Cl)cc1Cl	3%	28µM*	-12%	8%[10 µM]	0%	-4%
CC(=O)N(Cc1cc(=O)[nH]c2ccccc12)c1ccccc1	-9%	-7%	-5%	11%	2%	6%
O=c1c2ccc(Cl)cc2nc(-c2ccc([N+](=O)[O-])cc2)n1O	6.3µM*	.	?	-66%	.	-1%
CC(=O)SC(C)CC(=O)Nc1ccccc1 (stereo unspecified)	1%	-29%	8%	6%	10%	6%
CN(C)c1ccc(SC#N)cc1	-2%[9.22 µM]	.	7%	12%[10 µM]	.	13µM*
CC1CCN(C(=O)CCCOc2cc(=O)n(C)c3ccccc23)CC1	1%	7.9µM*	1%	6%	-16%	?
O=C(c1ccc(C#CC2(O)CCCCC2)cc1)N1CCN(C(c2ccccc2)c2ccccc2)CC1	8%[9.22 µM]	-16%	0%	-57%	?	25µM*
CS/C(=N\S(=O)(=O)c1cccs1)NC(=O)CSc1nc2ccccc2s1	-5%	25µM*	-21%	0%	-7%	28µM*

From PubChem BioAssay
